Compounds without any hit were thinned out: in the full panel of roughly 83,000, 20% have a hit.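 Each cell line was grown in a 96-well plate and treated with one concentration of compound for 48 hours. Values below 10 were considered active.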 A number with no mark means an inactive call. Active and inactive are the calls of the source.
What was measured:
Assay in all cases: NCI-60 one-dose screen, 48 h (100 = growth as untreated, 0 = no growth, -100 = all killed)
SR leukemia = details: 10 µM unless noted
RPMI-8226 leukemia = details: 10 µM unless noted
OVCAR-8 ovarian = details: 10 µM unless noted
OVCAR-5 ovarian = details: 10 µM unless noted
OVCAR-4 ovarian = details: 10 µM
IGROV1 ovarian = details: 10 µM unless noted
OVCAR-3 ovarian = details: 10 µM unless noted
HS 578T breast = details: 10 µM unless noted
T-47D breast = details: 10 µM unless noted
BT-549 breast = details: 10 µM unless noted
MDA-MB-435 melanoma = details: 10 µM unless noted
SW-620 colon = details: 10 µM unless noted
MCF7 breast = details: 10 µM unless noted
HCT-116 colon = details: 10 µM unless noted
HCC-2998 colon = details: 10 µM unless noted
KM12 colon = details: 10 µM unless noted
NCI/ADR-RES ovarian = details: 10 µM unless noted

Compound	growth (SR leukemia)	growth (RPMI-8226 leukemia)	growth (OVCAR-8 ovarian)	growth (OVCAR-5 ovarian)	growth (OVCAR-4 ovarian)	growth (IGROV1 ovarian)	growth (OVCAR-3 ovarian)	growth (HS 578T breast)	growth (T-47D breast)	growth (BT-549 breast)	growth (MDA-MB-435 melanoma)	growth (SW-620 colon)	growth (MCF7 breast)	growth (HCT-116 colon)	growth (HCC-2998 colon)	growth (KM12 colon)	growth (NCI/ADR-RES ovarian)
COc1c(B(O)O)cccc1-c1nc2ccc3[nH]ncc3c2c2c1CCC2	67.8%	60.1%	61.2%	89.9%	80.7%	42%	89.8%	17.7%	48%	60%	64%	54.8%	74.4%	47.3%	88.8%	51.3%	–
CC1=CC[C@@H]2C(C)(C)[C@@H](O)CC[C@@]2(C)[C@@H]1COc1ccc2ccc(=O)oc2c1	71.5%	19.8%	30.5%	98%	31%	57.9%	–	44.2%	-10.1% (active)	18%	77.6%	79.2%	77.8%	44.6%	88%	40.4%	17.5%
C#C[C@]1(O)CC[C@H]2[C@@H]3CC=C4c5nc(Nc6ccc(OC)cc6OC)sc5CC[C@]4(C)[C@H]3CC[C@@]21C	5.67% (active)	-26.1% (active)	59.4%	51.7%	44.7%	43.2%	26.4%	–	22.3%	-16.7% (active)	-4.22% (active)	–	4.51% (active)	-21.1% (active)	29.8%	-50.4% (active)	50.3%
C#C[C@]1(O)CC[C@H]2[C@@H]3CC=C4c5nc(Nc6ncccn6)sc5CC[C@]4(C)[C@H]3CC[C@@]21C	17.8%	-12.3% (active)	77%	86%	67.9%	70.8%	–	1.8% (active)	40%	19.5%	50.5%	60.4%	59.7%	22.3%	88.3%	48.5%	75.4%
C#C[C@]1(O)CC[C@H]2[C@@H]3CC=C4c5nc(N)sc5CC[C@]4(C)[C@H]3CC[C@@]21C	23.6%	-7.97% (active)	85.3%	88.5%	63.4%	71.8%	47.2%	6.1% (active)	58.2%	0.196% (active)	15.5%	–	75.2%	33.8%	80.8%	44.7%	62.1%
c1ccc(-c2nnc(-c3c[nH]c4ncccc34)s2)cc1	83.6%	91.9%	98.9%	125%	89.4%	54.6%	88.5%	97.1%	40.5%	95.3%	94.8%	–	54.1%	91%	111%	93.2%	95.7%
Cn1cc(-c2nnc(-c3cn(C)c4ncccc34)s2)c2ccccc21	26.5%	43.9%	90.9%	90%	81%	70.2%	–	83.7%	47.9%	68.3%	9.15% (active)	61.6%	58.6%	76.6%	82.6%	25.4%	48%
CC(C)(C)c1cc(C(=O)Nc2ccccc2C(=O)NCCN)cc(C(C)(C)C)c1	-28.6% (active)	-25% (active)	-43.7% (active)	27%	43.3%	46.8%	18.9%	75.3%	-14.6% (active)	99.2%	-73.3% (active)	-56.8% (active)	-63.1% (active)	-94.7% (active)	-59.1% (active)	-62.2% (active)	23.2%
CCN1c2ccccc2C(Cl)(c2ccc(N(C)C)cc2)c2ccccc21	22.6%	-28.8% (active)	17.9%	107%	75.2%	-20.3% (active)	23.2%	102%	54.9%	62.1%	23.3%	12.2%	76.2%	17.5%	78%	21.9%	–
C#C[C@]1(O)CC[C@H]2[C@@H]3CC=C4c5nc(Nc6ccccn6)sc5CC[C@]4(C)[C@H]3CC[C@@]21C	8.66% (active)	-45.6% (active)	27.6%	30.1%	16.1%	32.7%	20.8%	-16.8% (active)	10.1%	-27.6% (active)	-32% (active)	-24.9% (active)	7.94% (active)	4.49% (active)	34.5%	-32.3% (active)	22.6%
Cc1ncc(C(=O)Nc2ccc(CN3CCN(C)CC3)c(C(F)(F)F)c2)cc1C#Cc1c(N)ncc2ccc(C#N)cc12	16.1%	40.6%	53.2%	41.2%	44.5%	10.4%	37.8%	26.9%	48.9%	51.4%	7.01% (active)	34.1%	29.5%	14.5%	58.4%	9.43% (active)	61.7%
Cc1cccc(C[C@H](NC(=O)Nc2ccc(Cl)cc2F)C(=O)N[C@@H]2C(=O)N3C[C@H](OC(=O)CCN(C)C)C[C@H]3C(=O)N3CCCC[C@H]3C(=O)N[C@@H](C)C(=O)N3C[C@H](C)C[C@H]3C(=O)O[C@H]2C)c1	28.7%	10%	16.8%	32.6%	11.4%	35.6%	8.87% (active)	26.2%	13.8%	4.55% (active)	14.6%	–	13.4%	-29% (active)	19%	23%	94.9%
CCOC(=O)c1nn(C2CCCCO2)c2ccc(NC(=O)Cn3nnc4ccccc43)cc12 (configuration not stated)	97.6%	107%	101%	97.7%	104%	103%	110%	99.4%	85.5%	96%	110%	105%	99.5%	88.6%	111%	104%	104%
CCOC(=O)c1nn(C2CCCCO2)c2ccc(NC(=O)CN3CCOCC3)cc12 (configuration not stated)	112%	109%	99.6%	102%	102%	102%	–	99.3%	98.9%	101%	106%	104%	97.3%	90.5%	109%	105%	104%
COc1cc2c(O)n(CCCN3CCOCC3)c3c4cnc5cccc(c(=O)c3c2cc1OC)c54	20.5%	14.8%	39.9%	69%	48%	60.3%	62.9%	–	18.6%	57.9%	47.2%	34.9%	14.5%	27.9%	59.2%	46.3%	74.5%
O=C(NNc1ccc(-c2ccccc2)nn1)c1ccc(F)cc1	92%	99.7%	98.6%	94.2%	94.8%	97%	103%	101%	88.7%	95.1%	100%	–	91%	103%	102%	102%	93.3%
CC(C)CCSc1nc(N)nc2nc[nH]c12	89.8%	94.6%	94.1%	107%	112%	79.9%	103%	122%	89.1%	140%	116%	113%	96.1%	92.9%	101%	92.6%	–
C[C@@H]1C[C@H]2C(=O)O[C@@H](C)[C@H](NC(=O)[C@H](Cc3cc(F)cc(F)c3)NC(=O)Nc3ccc(Cl)cc3F)C(=O)N3C[C@H](O)C[C@H]3C(=O)N3CCN(C)C[C@H]3C(=O)N[C@@H](C)C(=O)N2C1	40.3%	20.4%	39.1%	41.9%	16.4%	51.3%	20.4%	37.9%	19.2%	14.9%	22.3%	42%	23%	8.85% (active)	32.8%	41.2%	105%

Reference: PubChem BioAssay (NCI)
